Only some compounds are listed: those with a hit (about 7.1% of all), similar ones and a draw of the others.
M1 antagonist: antagonists of rat M1 muscarinic receptor; Muscarinic acetylcholine receptor M1 (Rattus norvegicus), P08482; CHO-M1 cells, Fluo-4 calcium, ACh EC80 antagonist mode; stronger effect = lower value; B-score at 10 µM; 64,000 tested, 3.4% active; AID 628, 2007;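 active = calcium fluorescence response, raw or row-and-column corrected B-score, differing from the plate sample mean either way at a set confidence level, mostly lower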
M1 ag: M1 muscarinic receptor agonists, primary screen, CHO-M1 cells, Fluo-4 calcium, agonist mode; Muscarinic acetylcholine receptor M1; Fluo-4 calcium fluorescence; stronger effect = higher value; AID 626, 2007; B-score at 10 µM; 64,000 tested, 3% active;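 active = fluorescence rise, raw or as B-score row- and column-corrected plate score, outside the 99.7% band of its plate's samples, either direction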
PTK2B oligo ant: antagonists of Pyk2 self-association, primary screen, Q293 cells, FERM NanoBiT luminescence, HTS | z-score (the deposit names both 25 µM and 10 µM) | Protein-tyrosine kinase 2-beta (Homo sapiens), Q14289 | 99,000 tested, 0.83% active | AID 1347419, 2020 | stronger effect = lower value;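 active = Z-score of -3 or lower, scaled per plate to the spread of control and sample wells; inactive = z-score above -3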;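 also: negative z-score means lost luminescence so less FERM oligomerization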
Target sequence (Q14289 whole entry, looked up): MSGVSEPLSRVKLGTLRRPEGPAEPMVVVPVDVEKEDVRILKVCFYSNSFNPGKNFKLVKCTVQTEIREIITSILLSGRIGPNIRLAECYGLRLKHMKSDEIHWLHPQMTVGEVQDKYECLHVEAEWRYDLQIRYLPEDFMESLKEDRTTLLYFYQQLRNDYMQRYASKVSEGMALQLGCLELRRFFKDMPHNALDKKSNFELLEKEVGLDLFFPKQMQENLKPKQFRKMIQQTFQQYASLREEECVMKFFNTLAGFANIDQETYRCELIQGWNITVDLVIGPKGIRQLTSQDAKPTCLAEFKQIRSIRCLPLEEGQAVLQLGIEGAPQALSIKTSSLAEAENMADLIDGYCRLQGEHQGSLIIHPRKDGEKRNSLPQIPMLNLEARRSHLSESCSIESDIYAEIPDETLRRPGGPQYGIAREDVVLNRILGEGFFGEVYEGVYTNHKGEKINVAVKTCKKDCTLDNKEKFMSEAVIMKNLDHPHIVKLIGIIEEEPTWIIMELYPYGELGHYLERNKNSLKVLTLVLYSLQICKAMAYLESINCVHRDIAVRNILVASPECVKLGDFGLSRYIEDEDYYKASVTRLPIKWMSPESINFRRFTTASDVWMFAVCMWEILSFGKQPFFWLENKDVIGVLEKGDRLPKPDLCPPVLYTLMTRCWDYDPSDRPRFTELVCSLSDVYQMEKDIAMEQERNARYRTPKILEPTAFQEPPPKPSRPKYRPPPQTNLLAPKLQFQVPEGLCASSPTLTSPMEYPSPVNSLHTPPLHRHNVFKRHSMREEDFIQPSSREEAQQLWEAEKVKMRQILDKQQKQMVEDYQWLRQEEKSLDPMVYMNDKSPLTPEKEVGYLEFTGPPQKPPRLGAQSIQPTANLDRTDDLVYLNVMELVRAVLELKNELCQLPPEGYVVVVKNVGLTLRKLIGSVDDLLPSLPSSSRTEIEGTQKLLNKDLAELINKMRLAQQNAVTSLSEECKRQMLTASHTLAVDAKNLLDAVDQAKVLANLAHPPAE
Cav32 inh: Cav3.2 calcium influx blockers – cell-based, Fluo-4 calcium fluorescence, FDSS, MLSMR library, primary screen. Voltage-dependent T-type calcium channel subunit alpha-1H (Homo sapiens), O95180. Cav3.2-expressing cells; stronger effect = lower value. B-score at 10 µM. 100,000 tested, 4% active;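 active = single-dose well whose peak fluorescence ratio is a statistical outlier from its plate by either plate-standardised score or position-corrected B-score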
Large screens that a line does not name were inactive.

COc1ccc(-n2c(Cc3cccn3C)nnc2SCC(=O)Nc2cccc(F)c2)cc1	Cav32 inh -4.5 (no result: PTK2B oligo ant)
CCCCOC(=O)CSc1nnc(-c2cc(OC)c(OC)c(OC)c2)o1	none (no result: Cav32 inh)
CC(=O)C1=C(O)C(=O)N(c2cc(C(C)(C)C)on2)C1c1ccc(C(C)C)cc1 (centres undefined)	Cav32 inh -4.21
Cc1ccc(S(=O)(=O)NCC(=O)OC(C(=O)c2ccccc2)c2ccccc2)cc1 (centres undefined)	Cav32 inh -3.5 (no result: M1 antagonist, M1 ag)
Cc1onc(-c2ccccc2Cl)c1C(=O)Nc1sc2c(c1C#N)CCC2	Cav32 inh -5.39
O=C(N(Cc1ccccc1)c1ccccn1)C12CC3CC(CC(C3)C1)C2	Cav32 inh -3.57 (no result: M1 antagonist, M1 ag)
CCN(CC)C(=O)CSc1nc2c(sc(=S)n2-c2ccccc2)c(=O)n1Cc1ccco1	Cav32 inh -6.59 (no result: M1 antagonist, M1 ag)
O=C(CN1C(=O)c2ccccc2S1(=O)=O)N1CCc2ccccc2C1	none (no result: Cav32 inh)
CCn1c(-c2csc3c2CCC(C)C3)n[nH]c1=S (centres undefined)	none (no result: M1 antagonist, M1 ag, Cav32 inh)
COCCn1nnnc1C(C(C)C)N(Cc1ccccc1)Cc1cc2cc(OC)ccc2[nH]c1=O (centres undefined)	Cav32 inh -4
COc1ccc(-n2c(Cc3cccn3C)nnc2SCC(=O)Nc2ccccc2)cc1	Cav32 inh -13 (no result: PTK2B oligo ant)
Cc1cc(C(=O)Cn2nnc(-c3ccc(Cl)cc3)n2)c(C)n1CC1CCCO1 (centres undefined)	Cav32 inh -5.21
CC1=C(C(=O)Nc2ccccc2)C(c2ccco2)C(C#N)=C(SCC(=O)Nc2cccc(C)c2C)N1 (centres undefined)	Cav32 inh -5.4
CCOC(=O)c1[nH]c2ccc(OC)cc2c1NC(=O)CN1CCN(c2ccccn2)CC1	none (no result: PTK2B oligo ant, Cav32 inh)
CCOc1ccc(C2CC(c3cccc(OC)c3)Nc3ncnn32)cc1 (centres undefined)	none (no result: PTK2B oligo ant, Cav32 inh)
CN(C(=O)c1ccc2c(=O)n3c(nc2c1)CCCCC3)c1ccccc1	none
Cc1ccc(C(C(=O)NC2CCCC2)N(C(=O)Cc2cccs2)c2ccc(C)c(C)c2)o1 (centres undefined)	Cav32 inh -2.31 (no result: M1 antagonist, M1 ag)
CNCCCNCc1ccc(SC)cc1	none (no result: M1 antagonist, M1 ag, PTK2B oligo ant)
COc1cccc(C(=O)Nc2cccc(C(=O)NC3=NN(c4c(Cl)cc(Cl)cc4Cl)C(=O)C3)c2)c1	none (no result: M1 antagonist, M1 ag)
O=C(Nc1cccc(Cl)c1)c1ccc2c(=O)n3c(nc2c1)CCCCC3	Cav32 inh -5.7
O=C(NCc1ccco1)/C(=C\c1cccnc1)NC(=O)c1ccccc1F	none (no result: M1 antagonist, M1 ag, Cav32 inh)
CN(c1cccc(NC(=O)c2ccc(Cl)c(S(=O)(=O)Nc3ccccc3)c2)c1)S(C)(=O)=O	PTK2B oligo ant -3.9 (no result: M1 antagonist, M1 ag)
CCC(=O)Nc1cc(Cl)ccc1C(=O)O	none (no result: M1 antagonist, M1 ag)
O=C(CCCCCn1c(=S)[nH]c2cc3c(cc2c1=O)OCO3)N1CCN(Cc2ccccc2)CC1	none
COC(=O)CN1C(=O)S/C(=C/c2ccc(N3CCCCC3)o2)C1=O	Cav32 inh -7.9 (no result: M1 antagonist, M1 ag)
CCOC(=O)c1c(C=O)c(C)n(Cc2ccc(C)cc2)c1C	Cav32 inh -6.1 (no result: M1 antagonist, M1 ag)
Cc1ccc(NC(=O)C2CCN(C(=O)NC3CCCCC3)CC2)cc1Cl	none
Cc1cc(C)c2c(=O)n(CC(=O)N3CCC(N4CCCCC4)CC3)sc2n1	none (no result: PTK2B oligo ant)
CC12CCC(C(=O)Nc3ncc([N+](=O)[O-])s3)(OC1=O)C2(C)C (centres undefined)	none (no result: M1 antagonist, M1 ag)
Cc1sc(NC(=O)c2ccco2)c(C(c2cccnc2)N2CCC(C)CC2)c1C (centres undefined)	PTK2B oligo ant -4.28 (no result: M1 antagonist, M1 ag)
O=C(CSc1nnc(-c2cc3ccccc3cc2O)n1Cc1ccco1)N1CCc2ccccc2C1	Cav32 inh -5.1 (no result: M1 antagonist, M1 ag)
Cc1ccc(C(=O)C(OC(=O)CNC(=O)c2ccc(Cl)cc2)c2ccccc2)cc1 (centres undefined)	Cav32 inh -7.1 (no result: M1 antagonist, M1 ag)
COc1cccc(N=Cc2ccc(O)cc2O)c1	M1 ag 2.2
COc1ccc(C2(O)CC3CCC(C2)N3c2nc(C)cc(C)c2C#N)cc1 (centres undefined)	PTK2B oligo ant -3
CCCCNS(=O)(=O)c1ccc(NC(=O)c2c(-c3ccccc3Cl)noc2C)cc1	Cav32 inh -5.72 (no result: M1 antagonist, M1 ag)
Cc1ccc(Cl)cc1N1CCN(C(=O)Cc2cn(C)c3ccccc23)CC1	none (no result: M1 antagonist, M1 ag)
CN(C)CC(C)(C)CNS(=O)(=O)c1cccc(Cl)c1Cl	none (no result: M1 antagonist, M1 ag)
O=C(CN1C(=O)C2C3C=CC(C3)C2C1=O)Nc1nc(SCc2ccc(Cl)cc2)n[nH]1 (centres undefined)	Cav32 inh -8.3
COc1ccc(CNC(=O)C2CCCN(S(=O)(=O)c3cc(C)ccc3OC)C2)cc1 (centres undefined)	Cav32 inh -3.3
O=C(Cn1nnc(-c2ccccc2Cl)n1)NCc1ccc2c(c1)OCO2	none (no result: M1 antagonist, M1 ag)
CCOC(=O)N=S(=O)(Oc1ccc([N+](=O)[O-])cc1)c1ccc(Cl)cc1 (centres undefined)	Cav32 inh -4.18 (no result: M1 antagonist, M1 ag)
CSc1nc(C)cc(-n2ccc(=O)[nH]c2=O)n1	M1 antagonist 1.05
COc1ccc(CCNS(=O)(=O)c2ccccc2)cc1OC	none
CCN(CCO)C(=O)C(c1ccccc1)c1ccccc1	none (no result: M1 antagonist, M1 ag)
CCOc1ncccc1C(=O)OCC(=O)Nc1cccc(C(C)=O)c1	none (no result: M1 antagonist, M1 ag)
O=C(O)Cn1c(SCCOc2ccccc2F)nc2ccccc21	Cav32 inh -5.3
Cc1cc(-c2cc(C(=O)Nc3ccccc3)on2)nc(NCC2CC2)n1	none (no result: M1 antagonist, M1 ag, PTK2B oligo ant)
Cc1ccc(C)c(C(=O)N(Cc2nc(-c3ccc(Cl)cc3)no2)C(C)C)c1	none (no result: PTK2B oligo ant, Cav32 inh)
CCOC(=O)CS(=O)(=O)c1nc(-c2ccccc2)cc(C(F)(F)F)n1	none
CCSc1nnc(-c2ccncc2)o1	none (no result: M1 antagonist, M1 ag)
C=C1CCN(c2ccc(C(=O)NCCC)cc2[N+](=O)[O-])CC1	none (no result: M1 antagonist, M1 ag, PTK2B oligo ant)
COn1c(SC2CCCCC2)nc2ccccc2c1=O	none
CCn1c(C)nc2cc(C(=O)NNS(=O)(=O)c3c(C)c(C)cc(C)c3C)ccc21	none (no result: M1 antagonist, M1 ag, Cav32 inh)
CCOC(=O)N1CCN(c2ncnc3c2[nH]c2ccc(F)cc23)CC1	PTK2B oligo ant -3 (no result: M1 antagonist, M1 ag)
O=C(Cc1cccc2ccccc12)N/N=C/c1ccc(Sc2nc3ccccc3s2)o1	none (no result: M1 antagonist, M1 ag)
